Reference: PubChem BioAssay AID1159580 (chemical genetic matrix, 2015)
About 2,000 (36%) of roughly 5,500 compounds were called active. About 18% were inconclusive and are not listed. Rule as the data show it: active = normalized growth mostly below about 0.91 (no sharp cut-off); inconclusive = no clear call, values can overlap the other calls; inactive = mostly above about 0.92. This is one part of the list.

Assay: chemical genetic growth profiling, strain panel (AID 1159580);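 also: tested at 20 µM; growth read once vehicle control cultures reached saturation at 30 °C; 1 = growth at the plate median or of vehicle wells; lower values mean less growth of the strain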
Details: growth OD

Measured: normalized growth

O=c1c(O)c(-c2ccc(O)c(O)c2)oc2cc(O)ccc12
active: S. cerevisiae deletion strains, locus YKL190W, strain CNB1, active compounds read low 0.881 | S. cerevisiae deletion strains, locus YKR001C, strain vps1, active compounds read low 0.857 | S. cerevisiae deletion strains, locus YLR113W, strain HOG1, active compounds read low 0.571 | S. cerevisiae deletion strains, locus YLR268W, strain sec22, active compounds read low 0.854 | S. cerevisiae deletion strains, locus YLR330W, strain CHS5, active compounds read low 0.908 | S. cerevisiae deletion strains, locus YLR342W, strain FKS1 (second series), active compounds read low 0.753 | S. cerevisiae deletion strains, locus YLR371W, strain rom2, active compounds read low 0.882 | S. cerevisiae deletion strains, locus YLR418C, strain cdc73, active compounds read low 0.565 | S. cerevisiae deletion strains, locus YMR223W, strain ubp8, active compounds read low 0.893 | S. cerevisiae deletion strains, locus YNL153C, strain GIM3, active compounds read low 0.806 | S. cerevisiae deletion strains, locus YNL183C, strain NPR1, active compounds read low 0.357 | S. cerevisiae deletion strains, locus YNL233W, strain BNI4, active compounds read low 0.795 | S. cerevisiae deletion strains, locus YNL307C, strain MCK1, active compounds read low 0.779 | S. cerevisiae deletion strains, locus YNL322C, strain KRE1, active compounds read low 0.918 | S. cerevisiae deletion strains, locus YOL006C, strain TOP1, active compounds read low 0.52 | S. cerevisiae deletion strains, locus YOR231W, strain MKK1, active compounds read low 0.54 | S. cerevisiae deletion strains, locus YPL256C, strain CLN2, active compounds read low 0.421 | S. cerevisiae deletion strains, strain wtn01, active compounds read low 0.86 | S. cerevisiae strains, strain wild type, active compounds read low 0.815
inactive: S. cerevisiae deletion strains, locus YKL009W, strain mrt4, active compounds read low 1.03 | S. cerevisiae deletion strains, locus YKL068W, active compounds read low 0.99 | S. cerevisiae deletion strains, locus YKL085W, strain MDH1 (second series), active compounds read low 1 | S. cerevisiae deletion strains, locus YKL085W, strain MDH1, active compounds read low 1 | S. cerevisiae deletion strains, locus YKL160W, strain elf1, active compounds read low 0.982 | S. cerevisiae deletion strains, locus YKR026C, strain gcn3, active compounds read low 1 | S. cerevisiae deletion strains, locus YKR091W, strain srl3, active compounds read low 1 | S. cerevisiae deletion strains, locus YLL001W, strain dnm1, active compounds read low 0.994 | S. cerevisiae deletion strains, locus YLL026W, active compounds read low 0.995 | S. cerevisiae deletion strains, locus YLL041C, strain sdh2, active compounds read low 0.996 | S. cerevisiae deletion strains, locus YLR027C, strain aat2, active compounds read low 0.968 | S. cerevisiae deletion strains, locus YLR039C, strain RIC1, active compounds read low 0.848 | S. cerevisiae deletion strains, locus YLR058C, strain SHM2, active compounds read low 0.978 | S. cerevisiae deletion strains, locus YLR102C, strain apc9, active compounds read low 1.01 | S. cerevisiae deletion strains, locus YLR221C, strain rsa3, active compounds read low 0.95 | S. cerevisiae deletion strains, locus YLR258W, strain gsy2, active compounds read low 1 | S. cerevisiae deletion strains, locus YLR262C, strain YPT6 (second series), active compounds read low 0.981 | S. cerevisiae deletion strains, locus YLR262C, strain YPT6, active compounds read low 0.877 | S. cerevisiae deletion strains, locus YLR320W, strain mms22, active compounds read low 0.942 | S. cerevisiae deletion strains, locus YLR342W, strain FKS1, active compounds read low 0.978 | S. cerevisiae deletion strains, locus YLR357W, strain rsc2, active compounds read low 0.922 | S. cerevisiae deletion strains, locus YLR370C, strain arc18, active compounds read low 0.978 | S. cerevisiae deletion strains, locus YLR384C, strain iki3, active compounds read low 0.98 | S. cerevisiae deletion strains, locus YML016C, strain PPZ1, active compounds read low 0.974 | S. cerevisiae deletion strains, locus YML032C, strain rad52, active compounds read low 0.962 | S. cerevisiae deletion strains, locus YML120C, strain ndi1, active compounds read low 1.01 | S. cerevisiae deletion strains, locus YML124C, strain tub3, active compounds read low 1 | S. cerevisiae deletion strains, locus YMR058W, strain fet3, active compounds read low 0.944 | S. cerevisiae deletion strains, locus YMR078C, strain ctf18, active compounds read low 0.997 | S. cerevisiae deletion strains, locus YMR125W, strain sto1, active compounds read low 1.02 | S. cerevisiae deletion strains, locus YMR129W, active compounds read low 0.986 | S. cerevisiae deletion strains, locus YMR205C, strain PFK2, active compounds read low 0.994 | S. cerevisiae deletion strains, locus YMR231W, strain pep5, active compounds read low 0.987 | S. cerevisiae deletion strains, locus YMR263W, strain SAP30, active compounds read low 0.892 | S. cerevisiae deletion strains, locus YMR307W, strain GAS1, active compounds read low 0.675 | S. cerevisiae deletion strains, locus YNL067W, strain RPL9B, active compounds read low 0.901 | S. cerevisiae deletion strains, locus YNL071W, strain lat1, active compounds read low 0.945 | S. cerevisiae deletion strains, locus YNL128W, strain TEP1, active compounds read low 0.864 | S. cerevisiae deletion strains, locus YNL209W, strain ssb2, active compounds read low 0.949 | S. cerevisiae deletion strains, locus YNL248C, strain rpa49, active compounds read low 0.995 | S. cerevisiae deletion strains, locus YNL250W, strain rad50, active compounds read low 0.942 | S. cerevisiae deletion strains, locus YNL271C, strain bni1, active compounds read low 0.978 | S. cerevisiae deletion strains, locus YNL298W, strain CLA4, active compounds read low 0.965 | S. cerevisiae deletion strains, locus YNL322C, strain KRE1 (second series), active compounds read low 1 | S. cerevisiae deletion strains, locus YNR049C, strain mso1, active compounds read low 0.997 | S. cerevisiae deletion strains, locus YNR052C, strain pop2, active compounds read low 1 | S. cerevisiae deletion strains, locus YOL012C, strain htz1 0.318 | S. cerevisiae deletion strains, locus YOL147C, strain pex11, active compounds read low 1 | S. cerevisiae deletion strains, locus YOR001W, strain rrp6, active compounds read low 0.935 | S. cerevisiae deletion strains, locus YOR061W, strain CKA2, active compounds read low 0.955 | S. cerevisiae deletion strains, locus YOR069W, strain VPS5, active compounds read low 0.997 | S. cerevisiae deletion strains, locus YOR070C, strain gyp1, active compounds read low 0.968 | S. cerevisiae deletion strains, locus YOR080W, strain dia2, active compounds read low 0.984 | S. cerevisiae deletion strains, locus YOR083W, strain WHI5, active compounds read low 0.984 | S. cerevisiae deletion strains, locus YOR106W, strain vam3, active compounds read low 0.984 | S. cerevisiae deletion strains, locus YOR136W, strain idh2, active compounds read low 0.976 | S. cerevisiae deletion strains, locus YOR144C, strain elg1, active compounds read low 1.01 | S. cerevisiae deletion strains, locus YOR184W, strain ser1, active compounds read low 0.883 | S. cerevisiae deletion strains, locus YOR265W, strain rbl2, active compounds read low 1.02 | S. cerevisiae deletion strains, locus YOR270C, strain vph1, active compounds read low 1.02 | S. cerevisiae deletion strains, locus YOR290C, strain snf2, active compounds read low 0.997 | S. cerevisiae deletion strains, locus YOR316C, strain cot1, active compounds read low 1.01 | S. cerevisiae deletion strains, locus YPL051W, strain arl3, active compounds read low 0.962 | S. cerevisiae deletion strains, locus YPL055C, strain LGE1, active compounds read low 0.784 | S. cerevisiae deletion strains, locus YPL078C, strain atp4, active compounds read low 1.01 | S. cerevisiae deletion strains, locus YPL106C, strain sse1, active compounds read low 0.971 | S. cerevisiae deletion strains, locus YPL240C, strain hsp82, active compounds read low 0.998 | S. cerevisiae deletion strains, locus YPL241C, strain CIN2, active compounds read low 0.981 | S. cerevisiae deletion strains, locus YPR119W, strain clb2, active compounds read low 1.01 | S. cerevisiae deletion strains, locus YPR141C, strain kar3, active compounds read low 0.978 | S. cerevisiae deletion strains, locus YPR163C, strain tif3, active compounds read low 0.956 | S. cerevisiae deletion strains, locus YPR167C, strain met16, active compounds read low 1.01
